Assay results: PubChem BioAssay (Tox21)
Records with an inconclusive call do not appear. Activity calls are given as the source filed them. Unless noted, the call rests on the fitted dose curve.

Assays:
[1] = target: Nuclear receptor subfamily 1 group I member 3 (Homo sapiens) (UniProt Q14994); assay: qHTS assay to identify small molecule agonists of the constitutive androstane receptor (CAR) signaling pathway (AID 1224839; active means well fitted curve in the direction sought with a large enough effect in the repeat runs; an effect the other way counts as inactive or inconclusive;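 further: HepG2 cells stably carrying human CAR and a CYP2B6 luciferase reporter; series mostly up to about 92 µM; nearly all actives have a fitted effect of over 15% in size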)
How it was run: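 HepG2-CYP2B6-hCAR cells, 2500/well, 4 h pre-incubation; compounds 15 conc.; PK11195 0.75 uM final; 24 h, 37 C/5% CO2; ONE-Glo luciferase read.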

[2] = qHTS assay to identify small molecule antagonists of the estrogen related receptor signaling pathway with the pleiotropic PPARgamma coactivator (PGC) from Tox21 10K library - cell viability counter screen (AID 1224840; active means well fitted cell-killing curve with a large enough effect in the repeat runs, not every such curve was filed as active; further: nearly all actives have a fitted effect of over 40% in size)
How it was run: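 Counter-screen for cytotoxicity: after 17.5 h compound exposure at 37 C, CellTiter-Fluor reagent added to PGC/ERR cells for 30 min and fluorescence read. Cells were seeded at 2,000 per well 6 h before dosing.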

[3] = qHTS assay to identify small molecule agonists of the hypoxia (HIF-1) signaling pathway - cell viability counter screen (AID 1224844); further: nearly all actives have a fitted effect of over 50% in size
How it was run: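 Cytotoxicity measured by CellTiter-Glo ATP luminescence in the wells also read for beta-lactamase signal. Cells were HRE-bla ME-180 (2,000/well, 0.5% dialyzed FBS), exposed to compounds for 17 h at 37C.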

[4] = qHTS assay to identify small molecule agonists of H2AX (AID 1224845; active means well fitted activation curve with a large enough effect in the signal ratio in the repeat runs, not every such curve was filed as active; the % refers to the signal ratio)
How it was run: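 Wild-type CHO-K1 cells plated overnight, then exposed 3 hr at 37C to compounds at 15 concentrations (0.76% DMSO). Lysed, then HTRF anti-pH2AX(S139)-cryptate/anti-H2AX-d2 detection after 24 hr at room temperature; emissions 665 and 620 nm.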

[5] = qHTS assay to identify small molecule agonists of H2AX - cell viability counter screen (AID 1224847); further: top concentration of the series differs between compounds; nearly all actives have a fitted effect of over 30% in size
How it was run: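 Cells plated first: CHO-K1, 1000 per well in 10% FBS medium, incubated overnight at 37C. Then 15-point compound titration added (final DMSO 0.76%) for 3 hr. Finally CellTiter-Glo added and luminescence read.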

[6] = qHTS assay to identify small molecule antagonists of the estrogen related receptor signaling pathway with the pleiotropic PPARgamma coactivator (PGC) from Tox21 10K library (AID 1224841; call rule not given here; further: series mostly up to about 92 µM; actives are mostly falling curves and most rising ones were filed inactive; nearly all actives have a fitted effect of over 50% in size)
How it was run: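 Luminescence (One-Glo, 30 min at room temperature) after 18 h compound treatment at 37 C of PGC/ERR reporter cells plated at 2,000 cells/well and settled 6 h beforehand.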

[7] = qHTS assay to identify small molecule agonists of the estrogen related receptor signaling pathway with the pleiotropic PPARgamma coactivator (PGC) from Tox21 10K library (AID 1224842; active means well fitted curve in the direction sought with a large enough effect in the repeat runs; an effect the other way counts as inactive or inconclusive; further: nearly all actives have a fitted effect of over 15% in size)
How it was run: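 PGC/ERR reporter cells (NTP line) were seeded 2,000 per well, rested 6 h at 37 C/5% CO2, then pin-dosed with compounds in DMSO for 18 h at 37 C; luciferase read by One-Glo luminescence after 30 min at room temperature.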

[8] = target: Thyrotropin receptor (Homo sapiens) (UniProt P16473); assay: qHTS assay to identify small molecule agonists of the thyroid stimulating hormone receptor (TSHR) signaling pathway (AID 1224843); further: nearly all actives have a fitted effect of over 45% in size
How it was run: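 Using 15 concentrations per compound in triplicate, cAMP production was monitored in TSHR-HEK293 cells after 30 min compound incubation at RT; HTRF reagents followed, with fluorescence intensity recorded after 1 h.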

[9] = qHTS assay to identify small molecule agonists of the hypoxia (HIF-1) signaling pathway (AID 1224846; active means well fitted activation curve with a large enough effect in the signal ratio in the repeat runs, not every such curve was filed as active; the % refers to the signal ratio)
How it was run: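 Compounds added to ME-180 cells carrying hypoxia-response-element beta-lactamase reporter (0.5% dialyzed FBS, 5 h preplating), 17 h at 37C; agonist activity detected by CCF4-AM B/G FRET read-out.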

[10] = qHTS assay to identify small molecule antagonists of the estrogen related receptor (ERR) signaling pathway from Tox21 library (AID 1224848; active means well fitted curve in the direction sought with a large enough effect in the repeat runs; an effect the other way counts as inactive or inconclusive; further: nearly all actives have a fitted effect of over 50% in size)
How it was run: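 Tox21 10K compounds in DMSO tested for ERR pathway antagonism in NTP's ERR cell line; 18 h, 37 C exposure; ONE-Glo luminescence.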
On the % scale 0 is the no-effect control and ±100 the full control effect.

Chain of Nuclear receptor subfamily 1 group I member 3 (Homo sapiens) (Q14994 whole entry, looked up): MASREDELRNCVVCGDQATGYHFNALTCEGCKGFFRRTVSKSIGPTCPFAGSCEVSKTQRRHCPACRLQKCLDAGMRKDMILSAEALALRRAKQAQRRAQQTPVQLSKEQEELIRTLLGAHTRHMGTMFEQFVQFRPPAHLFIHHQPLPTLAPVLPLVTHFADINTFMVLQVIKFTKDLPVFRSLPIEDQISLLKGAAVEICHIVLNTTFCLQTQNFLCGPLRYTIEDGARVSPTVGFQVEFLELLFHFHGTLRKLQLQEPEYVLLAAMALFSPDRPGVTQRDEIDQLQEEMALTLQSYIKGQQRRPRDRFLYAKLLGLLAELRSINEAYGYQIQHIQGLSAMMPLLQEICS
Chain of Thyrotropin receptor (Homo sapiens) (P16473 whole entry, looked up): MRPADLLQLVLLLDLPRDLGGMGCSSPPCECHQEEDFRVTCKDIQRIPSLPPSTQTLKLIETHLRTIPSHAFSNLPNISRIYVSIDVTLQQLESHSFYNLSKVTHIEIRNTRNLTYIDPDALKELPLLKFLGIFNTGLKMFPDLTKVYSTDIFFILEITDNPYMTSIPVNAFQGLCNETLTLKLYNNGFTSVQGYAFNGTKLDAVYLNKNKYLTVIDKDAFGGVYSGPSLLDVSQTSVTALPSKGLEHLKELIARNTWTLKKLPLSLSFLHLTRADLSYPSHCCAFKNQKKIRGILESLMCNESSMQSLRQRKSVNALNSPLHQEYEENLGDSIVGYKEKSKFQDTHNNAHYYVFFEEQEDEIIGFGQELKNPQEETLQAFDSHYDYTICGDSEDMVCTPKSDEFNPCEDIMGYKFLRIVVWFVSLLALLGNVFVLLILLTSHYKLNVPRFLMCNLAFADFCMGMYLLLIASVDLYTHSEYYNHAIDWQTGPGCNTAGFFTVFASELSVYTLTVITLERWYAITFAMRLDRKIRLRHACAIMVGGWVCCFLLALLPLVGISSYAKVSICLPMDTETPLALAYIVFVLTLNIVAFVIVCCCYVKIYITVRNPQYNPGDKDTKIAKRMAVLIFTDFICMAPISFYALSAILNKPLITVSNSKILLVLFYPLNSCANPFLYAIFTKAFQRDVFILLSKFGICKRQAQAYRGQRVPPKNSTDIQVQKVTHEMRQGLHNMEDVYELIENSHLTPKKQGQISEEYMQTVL

CCC(=O)OCCC(C)CCC=C(C)C (centres undefined)
inactive: Potency [1] | outcome [2] | outcome [3] | outcome [4] | Potency [5]

CN(C)CCOCCN(C)CCO
inactive: outcome [2] | Potency [6] | outcome [7] | outcome [8] | outcome [3] | outcome [4] | outcome [9] | Potency [5]

NC(=O)C1(N2CCCCC2)CCN(CCCC(=O)c2ccc(F)cc2)CC1
inactive: outcome [2] | Potency [6] | outcome [7] | outcome [8] | outcome [3] | outcome [4] | outcome [9] | Potency [5]

CC(CC(=O)O)CC(C)(C)C (centres undefined)
inactive: Potency [1] | outcome [2] | outcome [3] | outcome [4] | outcome [9] | Potency [5]

CCOc1ccc(NC(=O)OC(C)C)cc1OCC
inactive: Potency [1] | outcome [2] | outcome [3] | outcome [4] | outcome [9] | Potency [5]

C[CH2][Ge]([Cl])([CH2]C)[CH2]C
inactive: outcome [2] | Potency [6] | outcome [7] | outcome [8] | outcome [3] | outcome [4] | outcome [9] | Potency [5] | Potency [10]

CCCCC(CC)COC(=O)c1ccccc1 (centres undefined)
inactive: Potency [1] | outcome [2] | outcome [3] | outcome [4] | outcome [9] | Potency [5]

CC1=NN(c2ccc(S(=O)(=O)O)cc2)C(=O)C1N=Nc1ccccc1 (centres undefined)
inactive: Potency [1] | outcome [3] | Potency [5]

CCCCC(C)C(=O)O (centres undefined)
inactive: outcome [2] | Potency [6] | outcome [7] | outcome [8] | outcome [3] | outcome [4] | outcome [9] | Potency [5]

O=c1[nH]c(=O)c2ccccc2o1
inactive: outcome [2] | Potency [6] | outcome [7] | outcome [8] | outcome [3] | outcome [4] | outcome [9] | Potency [5]

NC(=O)NC(=O)Cc1ccccc1
inactive: outcome [2] | Potency [6] | outcome [7] | outcome [8] | outcome [3] | outcome [4] | outcome [9] | Potency [5]

CCCCCCCCCCCCCCCCCCN(C)C
inactive: outcome [2] | Potency [6] | outcome [7] | outcome [8] | outcome [3] | outcome [4] | outcome [9] | Potency [5]

O=C(COCCOCCOCC(=O)Nc1c(I)cc(I)c(C(=O)O)c1I)Nc1c(I)cc(I)c(C(=O)O)c1I
inactive: outcome [2] | Potency [6] | outcome [7] | outcome [8] | outcome [3] | outcome [4] | outcome [9] | Potency [5]

COc1cccc2sc(N)nc12
inactive: outcome [2] | Potency [6] | outcome [7] | outcome [8] | outcome [3] | outcome [4] | outcome [9] | Potency [5]

O=C(O)c1ccc(OCCN2CCCCC2)cc1
inactive: outcome [2] | Potency [6] | outcome [7] | outcome [8] | outcome [3] | outcome [4] | outcome [9] | Potency [5]

CCC(C)(C)C1CCC(=O)CC1
inactive: outcome [2] | Potency [6] | outcome [7] | outcome [8] | outcome [3] | outcome [4] | outcome [9] | Potency [5] | Potency [10]

FC(F)(F)/C(=N\OCC1OCCO1)c1ccc(Cl)cc1
inactive: Potency [1] | outcome [2] | outcome [3] | outcome [4] | outcome [9] | Potency [5]

O=S1(=O)CCCC1
inactive: Potency [1] | outcome [2] | outcome [3] | outcome [4] | outcome [9] | Potency [5]

COc1cc(C=O)ccc1OC(=O)C(C)C
inactive: outcome [2] | Potency [6] | outcome [7] | outcome [8] | outcome [3] | outcome [4] | outcome [9] | Potency [5]

C1=C\CC/C=C\CC/1
inactive: Potency [1] | outcome [2] | outcome [3] | outcome [4] | outcome [9] | Potency [5]

COc1cc([N+](=O)[O-])ccc1N
inactive: Potency [1] | outcome [8] | outcome [3] | outcome [4] | outcome [9] | Potency [5]

CCc1nccnc1C
inactive: outcome [2] | Potency [6] | outcome [7] | outcome [8] | outcome [3] | outcome [4] | outcome [9] | Potency [5]

O=C(Oc1ccccc1C(=O)O)c1ccccc1O
inactive: outcome [2] | Potency [6] | outcome [7] | outcome [8] | outcome [3] | outcome [4] | Potency [5]

CCCCCCCCCCCCCCCCI
inactive: viability change, negative = cytotoxic [2] -0.222% [at 19 µM] | activity, negative = inhibition [6] -7.26% [at 19 µM] | activation [7] -1.58% [at 19 µM] | activation [8] -19.7% [at 19 µM] | activation (H2AX phosphorylation) [4] 0.0964% [at 31.6 µM] | activation [9] 0.543% [at 15.8 µM] | activity change, negative = cytotoxicity [5] -0.0372% [at 31.6 µM] | activity, negative = inhibition [10] 4.33% [at 19 µM]

Cn1c(=O)c2c(ncn2CC2OCCO2)n(C)c1=O
inactive: outcome [2] | Potency [6] | outcome [7] | outcome [3] | outcome [4] | outcome [9] | Potency [5] | Potency [10]

CCCCCCCCC(=O)OCC
inactive: outcome [2] | Potency [6] | outcome [7] | outcome [8] | outcome [3] | outcome [4] | outcome [9] | Potency [5] | Potency [10]

CC(=O)Nc1ncc([N+](=O)[O-])s1
inactive: outcome [2] | Potency [6] | outcome [7] | outcome [8] | outcome [3] | outcome [4] | outcome [9] | Potency [5] | Potency [10]

C=CCOCC(CO)(COCC=C)COCC=C
inactive: outcome [2] | Potency [6] | outcome [7] | outcome [8] | outcome [3] | outcome [4] | outcome [9] | Potency [5] | Potency [10]

C=CCOc1c(Br)cc(Br)cc1Br
inactive: outcome [2] | Potency [6] | outcome [7] | outcome [3] | outcome [4] | outcome [9] | Potency [5] | Potency [10]

O=C(O)CCNC(=O)c1ccccc1
inactive: outcome [2] | Potency [6] | outcome [7] | outcome [8] | outcome [3] | outcome [4] | Potency [5]

CC(C)C(=O)c1ccccc1
inactive: outcome [2] | Potency [6] | outcome [7] | outcome [8] | outcome [3] | outcome [4] | Potency [5]

Cc1cccc(Nc2ccncc2S(=O)(=O)NC(=O)NC(C)C)c1
inactive: outcome [2] | Potency [6] | outcome [7] | outcome [8] | outcome [3] | outcome [4] | outcome [9] | Potency [5] | Potency [10]

COc1ccc(NS(=O)(=O)c2ccc(N)cc2)nn1
inactive: outcome [2] | Potency [6] | outcome [7] | outcome [8] | outcome [3] | outcome [4] | Potency [5] | Potency [10]

CC(Cl)COP(=O)(OCC(C)Cl)OCC(C)Cl (centres undefined)
inactive: outcome [2] | Potency [6] | outcome [7] | outcome [8] | outcome [3] | outcome [4] | outcome [9] | Potency [5] | Potency [10]
